# Most compounds without a hit are left out; they make up all but 9.2% or so of the library.
# ELG1 genotox – genotoxicity induction in ELG1-luciferase HEK293T cells; hit rate 1.3% among 330,000; HEK293T ELG1-luciferase reporter, luminescence, 16 h; AID 504466; Potency, µM (top dose mostly 46 µM), for inactives: top-dose activity change, positive = activation, most hits filed as activators; note: % of control where 0% means no effect; nearly all actives have a fitted effect of over 60% in size
#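 Genotoxicity was scored as increased ELG1-luciferase reporter signal, measured by ONE-Glo luminescence (30 min, room temperature). Compound or vehicle exposure of the HEK293T reporter cells lasted 16 hr at 37°C.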
# Rab9 prom act – activators of Rab9 promoter. Potency, µM (top dose mostly 9.22 µM), for the others: at the top dose activation, negative = inhibition, usual class: activators. hit rate 2.8% among 320,000. Huh7 Rab9 promoter-luciferase reporter, luminescence, 24 h; note: % of control where 0% means no effect; nearly all actives have a fitted effect of over 60% in size
#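 Using Huh7 cells stably transfected with Rab9 promoter–luciferase, compounds were incubated 24 h at 37 °C, 5% CO2; luciferase luminescence was read 10 min after reagent addition.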
# FLuc counter – counter-screen for miR-21 project: firefly luciferase inhibitors or activators | P08659 | purified FLuc, Km substrates, luminescence inhibition | Potency, µM (highest dose often 57.5 µM), without a hit: at the top dose activity change, negative = inhibition, hits mostly inhibitors | hit rate 6.9% among 360,000 | AID 588342;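 note: plate controls were vehicle for no effect and reference inhibitor for full effect; nearly all actives have a fitted effect of over 55% in size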
# Target sequence (P08659 whole entry, looked up): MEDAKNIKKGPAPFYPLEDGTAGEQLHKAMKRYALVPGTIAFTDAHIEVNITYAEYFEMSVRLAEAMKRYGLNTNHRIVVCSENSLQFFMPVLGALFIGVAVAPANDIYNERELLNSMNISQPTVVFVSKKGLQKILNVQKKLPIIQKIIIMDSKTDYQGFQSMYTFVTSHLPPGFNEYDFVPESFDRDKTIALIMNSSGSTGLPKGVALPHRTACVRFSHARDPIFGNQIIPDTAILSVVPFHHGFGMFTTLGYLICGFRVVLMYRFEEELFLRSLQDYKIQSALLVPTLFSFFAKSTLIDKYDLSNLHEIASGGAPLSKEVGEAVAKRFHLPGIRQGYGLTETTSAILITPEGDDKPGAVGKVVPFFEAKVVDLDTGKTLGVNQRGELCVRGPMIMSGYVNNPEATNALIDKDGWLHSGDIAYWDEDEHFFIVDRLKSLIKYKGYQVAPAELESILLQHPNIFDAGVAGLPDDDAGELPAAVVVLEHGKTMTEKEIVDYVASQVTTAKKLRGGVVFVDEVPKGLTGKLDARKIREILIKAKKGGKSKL
#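 Purified P. pyralis luciferase, 10 nM final, with Km-level 10 uM D-luciferin and 10 uM ATP in 50 mM Tris acetate pH 7.5, 10 mM Mg acetate, 0.01% Tween-20, 0.05% BSA; 6-point qHTS titration about 60 µM downward; luminescence read.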
# SMN2 splice up – increases expression of the SMN2 splice variant. HEK293 SMN2-luciferase splicing reporter, luminescence, 30-36 h. hit rate 2.8% among 210,000. Potency, µM (top dose mostly 46.1 µM), for inactives: top-dose activity change, positive = activation, most hits filed as activators; note: % of control where 0% means no effect; nearly all actives have a fitted effect of over 55% in size
#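 HEK293 cells carry an SMN2 minigene-luciferase reporter in which exon 7 inclusion puts luciferase in frame. Cells were seeded at 2000 cells/well, attached for 10-12 hours, then exposed to compounds for 30-36 hours at 37C before ONE-Glo luminescence.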
# ELG1 repair inh – inhibitors of ELG1-dependent DNA repair in HEK293T cells; hit rate 2.3% among 330,000; HEK293T ELG1-luciferase reporter, luminescence, 16 h; DNA damage induced by 5-fluorouridine; Potency, µM (doses to about 46.1 µM), for inactives: at the highest dose activity change, negative = inhibition, actives largely listed as inhibitors; note: % is set by controls: 0 for no effect and ±100 for the full control effect; nearly all actives have a fitted effect of over 55% in size
#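 Luminescence from the luciferase reporter, measured 30 min after ONE-Glo reagent at room temperature, was the read-out. Beforehand, 2,000 cells per well were exposed for 16 hr at 37 °C to 5-fluorouridine together with compound or vehicle.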
# NPC1 prom act – activators of NPC1 promoter; Huh7 NPC1 promoter luciferase reporter, 24 h; Potency, µM (doses to about 9.22 µM), for the others: top-dose activation, actives largely listed as activators; hit rate 2.4% among 320,000; note: % of control where 0% means no effect; nearly all actives have a fitted effect of over 60% in size
#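 Luminescence read-out of NPC1 promoter-driven luciferase in stably transfected Huh7 cells; compounds delivered in DMSO and left 24 h at 37C, 5% CO2, qHTS titration format.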
# An asterisk follows results filed as active; ? = inconclusive; / = no result given; [ ] = remark or other dose. Calls come from the whole dose curve; as a rule, active = well fitted curve in the direction sought with a large enough effect; inconclusive = small, poorly fitted or top-dose-only effect, or another doubt; inactive = no such curve, though single readings can be large; an effect the other way counts as inactive or inconclusive. Potency is the fitted concentration of half-maximal effect.
SMILES,ELG1 genotox,Rab9 prom act,FLuc counter,SMN2 splice up,ELG1 repair inh,NPC1 prom act
CCCCn1c(N)c(N(CCOC)C(=O)COC(=O)COc2c(C)cc(C)cc2C)c(=O)[nH]c1=O,-2%,-5%,1%,/,20%,-2%
Cc1cc(C(=O)N/N=C/c2cc(Cl)cc([N+](=O)[O-])c2O)n[nH]1,-8%,-3%,27µM*,/,13µM*,-3%
Cc1ccccc1-n1nc(CO)c(C(=O)NCC(c2ccccc2)c2ccccc2)n1,/,/,0%,-69%,/,/
Nc1cc(N)nc(SCC(=O)N2CCc3ccccc32)n1,13%,?,?,?,?,?
COc1ccsc1C(=O)N1CCN(Cc2ccc3c(c2)OCO3)CC1,1%,-5%,0%,-13%,?,1%
COc1ccccc1NC(=O)Cn1nnc2sc3c(c2c1=O)CC(C)(C)OC3,-1%,-1%,0%,/,21µM*,-2%
CCOCc1c(C(=O)Nc2cc(OCC)c(N3CCOCC3)cc2OCC)oc2ccccc12,-9%,-5%,0%,-59%,13µM*,-7%
O=c1c2cnn(-c3ccccc3)c2nc(-c2cccs2)n1-c1cccc(Cl)c1,-3%,-1%,-11%,-47%,15µM*,0%
Cc1ccsc1CN(C)C(=O)C1CCC(=O)N(CCc2cccc(F)c2)C1 (stereo not given),?,22%,15µM*,/,?,?
COc1cccc(NC(=O)c2c(C)nn(-c3ccccc3)c2Cl)c1,0%,?,17µM*,/,?,18%
Cc1oc(-c2cccc(Cl)c2)nc1CS(=O)(=O)CC(=O)NCc1ccccc1Cl,/,/,-12%,-1%,/,/
O=C(NCCc1ccccc1)C(=Cc1ccc(C(=O)O)cc1)C(=O)NCCc1ccccc1,3%,0%,-7%,21%,8%,-8%
C/C(=N\OC(=O)NC1CCCCC1)c1sc(-c2ccccc2)nc1C,0%,-7%,?,-55%,?,9%
Cc1cc(C)c(C#N)c(Sc2ccccc2N)n1,?,2%,15µM*,-2%,?,3%
Cc1ccc(Cl)c2c(N=Nc3ccccc3)c(O)[nH]c12,?,?,1.2µM*,/,?,?
CC(C)c1cc(-c2nc(-c3ccc(Cl)cc3)no2)n[nH]1,/,/,9.5µM*,/,/,/
COc1ccc(CCNC(=O)C2CC(=O)N(C3CCCCC3)C2)cc1OC (stereo not given),-1%[9.26 µM],3%,-1%,/,13%,-2%
NC1=NC(=Nc2ccc(Br)cc2)c2ccccc21,?,-11%,8.5µM*,-3%,?,-5%
Cc1cccc(C(=O)Nc2sc3c(c2C(=O)O)CCCC3)c1,0%,28%,15µM*,15%,?,23%
O=C(NCc1ccccc1)c1ccc2nc(N3CCOCC3)sc2c1,9%,20%,?,/,7%,1%
O=C(O)c1cc(NC(=O)c2ccccc2F)cc(NC(=O)c2ccccc2F)c1,2%,8%,0%,/,16%,-2%
C=CCn1cccc(C(=O)Nc2ccc(OC)c(OC)c2)c1=O,9%,3%,?,-17%,-3%,12%
Cn1c(CNC(=O)c2ccc(Cl)cc2)nnc1SCC(=O)N1CCOCC1,-1%,2%,1%,/,26%,9%
CCOc1ccc(/C=C2\SC(N3CCCCC3)=NC2=O)cc1,4%,-2%,?,/,11%,1%
FC(F)Sc1ccc(Nc2ncnc3nc[nH]c23)cc1,18%,?,?,11µM*,?,?
SMILES,ELG1 genotox,Rab9 prom act,FLuc counter,SMN2 splice up,ELG1 repair inh,NPC1 prom act
COc1cc(-c2ncc3ccccn23)cc(OC)c1OC,10%,-3%,-1%,25%,-13%,1%
CC(C)C(NS(=O)(=O)c1ccccc1)C(=O)N1CCCC1 (stereo not given),-1%,3%,0%,/,2%,-3%
CC(C)NC(=O)c1cc(-c2cccs2)on1,4.5µM*,2.8µM*,15µM*,13µM*,?,3.2µM*
COc1ccc(NC(=S)N2CCN(C(=O)C3CCCO3)CC2)cc1 (stereo not given),-2%,-2%,1%,/,14%,-1%
COc1ccc(C(=O)N2CCN(c3ccccc3OC)CC2)cc1,-3%,2%,5%,14%,-2%,-6%
COCCC(=O)N1CCc2ccc(NC(=O)c3ccc(C(F)(F)F)cc3)cc2C1,-6%,-15%,13µM*,/,13µM*,-7%
CSc1ncc(Cl)c(C(=O)Nc2c(C(=O)c3ccc(C)cc3)oc3ccccc23)n1,/,/,0%,8%,/,/
Cc1csc(N/N=C/c2ccc(O)c([N+](=O)[O-])c2)n1,?,4%,21µM*,18%,?,2%
CCOc1ccc(Nc2cc(C)c3ccccc3n2)cc1,11%,?,17µM*,/,?,21%
Cc1cccc(-n2nnc(C(=O)Nc3ccc(F)cc3)c2N)c1,13%,2.8µM*,6µM*,10µM*,?,1.6µM*
Cc1ccccc1NC(=O)c1ccc(Cn2cc([N+](=O)[O-])cn2)o1,0%,-1%,0%,/,10%,-5%
CC(C)OCCCn1c(=O)c2ccccc2n2c(-c3cc(Cl)ccc3O)nnc12,/,/,5%,/,/,/
CCCCc1ccc(NC(=O)CSc2nnc(C)c(=O)n2N)cc1,1%,2%,-17%,/,9%,-3%
COc1cccc(NC(=O)Nc2ccc(C(C)(C)C)cc2)c1,-9%,?,3µM*,11µM*,?,?
Cc1cc(F)ccc1NC(=O)c1csc2c1CCC(C)C2 (stereo not given),/,/,?,6.3µM*,/,/
Cc1ccc(Nc2nnc(SCC(=O)NCCN3C(=O)CSC3=O)s2)cc1,12%,11%,8.5µM*,?,?,2%
Clc1ccc(-c2cnn3c(-c4ccncc4)ccnc23)cc1,23%,0.35µM*,0.95µM*,3.2µM*,?,0.5µM*
CCOc1ccc2nc(SCC(=O)c3cccs3)sc2c1,15µM*,2.8µM*,2.7µM*,?,?,2.5µM*
COC(=O)c1cc(C(=O)OCC(=O)N2CCCCC2)cc([N+](=O)[O-])c1,2%,/,/,/,14%,/
Nc1c(C(=O)O)cnc2c(-c3ccc(Cl)cc3)cnn12,?,1µM*,3µM*,11µM*,?,1.4µM*
Cc1ccc(-c2cc(-c3nnc(SCC(=O)N(C)CCC#N)n3N)c3ccccc3n2)cc1,1%,7%,11µM*,-47%,0%,1%
C=CCc1ccc(OCCCCN2CCC(C)CC2)c(OC)c1,-1%,-2%,1%,-13%,8%,6%
COC(=O)C1CCCCN1C(=O)c1cc(COc2cccc3cccnc23)on1 (stereo not given),-6%,-1%,0%,/,-4%,-4%
CCc1ccccc1NC(=O)Cn1c(=O)n(CCCCCC(=O)NCc2ccc(C)cc2)c(=O)c2sccc21,/,/,-4%,0%,/,/
